Results published in PubChem BioAssay (EPA / NIEHS).
Records with an inconclusive call do not appear. Active and inactive are the calls of the source. How the source made its calls, unless noted: active means hit-call score of the fitted dose curve at least 0.9, where 1 is the maximum; inactive means score below 0.9.

Experiment: CCTE_Simmons_MITO_basal_resp_rate: CCTE's HepG2 Seahorse XF Respirometric Screening Assay at Basal Respiratory State, Simmons Lab (AID 2284001)
Settings: actives raise or lower the signal
Outline: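 Readout is oxygen consumption rate after test compound injection, measured by Seahorse XF in HepG2 cells. Seven concentrations from 125 nM up to 100 uM final are tested, and activity in either direction is fitted against DMSO.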

Structure (SMILES)	AC50	outcome
COCC(=O)N(c1c(C)cccc1C)C(C)C(=O)OC (stereo not given)	36.2 µM (active)	
CC(C)(C)C(=O)C(Oc1ccc(Cl)cc1)n1cncn1 (stereo not given)	40.6 µM (active)	
N#Cc1c[nH]cc1-c1cccc2c1OC(F)(F)O2	77.1 µM (active)	
CCSC(=O)N1CCCCCC1		inactive
CCOP(=S)(OCC)Oc1nc(Cl)n(C(C)C)n1	29.3 µM (active)	
CCNP(=S)(OC)O/C(C)=C/C(=O)OC(C)C (stereo not given)	37.9 µM (active)	
COCC(C)N(C(=O)CCl)c1c(C)csc1C (stereo not given)	55.3 µM (active)	
CC(C)=CC1C(C(=O)OCc2coc(Cc3ccccc3)c2)C1(C)C (stereo not given)		inactive
CCN(CC)c1nc(C)cc(OP(=S)(OC)OC)n1		inactive
Cn1c(-c2ccccc2)cc(-c2ccccc2)[n+]1C	41.9 µM (active)	
CCN(CC)C(=O)C(C)Oc1cccc2ccccc12 (stereo not given)		inactive
Cc1ccc(N=CN(C)C=Nc2ccc(C)cc2C)c(C)c1		inactive

Experiment: CCTE_Simmons_MITO_max_resp_rate: CCTE's HepG2 Seahorse XF Respirometric Screening Assay at Maximal Respiratory State [uncoupled], Simmons Lab (AID 2284002)
Settings: actives raise or lower the signal
Outline: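 Maximal (FCCP-uncoupled) respiration rate in HepG2, from Seahorse kinetic OCR over 72 min at 6 min cycles. Compounds at 125 nM–100 uM final, 7 points, three biological replicates; both directions fit relative to DMSO.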

Structure (SMILES)	outcome	AC50
COCC(=O)N(c1c(C)cccc1C)C(C)C(=O)OC (stereo not given)	inactive	
CC(C)(C)C(=O)C(Oc1ccc(Cl)cc1)n1cncn1 (stereo not given)		47.2 µM (active)
CCSC(=O)N1CCCCCC1	inactive	
CCOP(=S)(OCC)Oc1nc(Cl)n(C(C)C)n1		38.5 µM (active)
CCNP(=S)(OC)O/C(C)=C/C(=O)OC(C)C (stereo not given)		18.1 µM (active)
COCC(C)N(C(=O)CCl)c1c(C)csc1C (stereo not given)	inactive	
CC(C)=CC1C(C(=O)OCc2coc(Cc3ccccc3)c2)C1(C)C (stereo not given)	inactive	
CCN(CC)c1nc(C)cc(OP(=S)(OC)OC)n1	inactive	
Cn1c(-c2ccccc2)cc(-c2ccccc2)[n+]1C		20 µM (active)
CCN(CC)C(=O)C(C)Oc1cccc2ccccc12 (stereo not given)		32.7 µM (active)
Cc1ccc(N=CN(C)C=Nc2ccc(C)cc2C)c(C)c1	inactive	

Experiment: CCTE_Simmons_MITO_viability: CellTiter-Glo Viability Assessment for CCTE's HepG2 Seahorse XF Respirometric Screening Assay [post-hoc], Simmons Lab (AID 2284007; active means hit-call score of the fitted dose curve at least 0.9, where 1 is the maximum;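 on AC50: cells exposed to chemical for 90 min before the ATP read; actives lower ATP signal relative to DMSO baseline meaning reduced viability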)
Settings: not given
Outline: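 Post-hoc viability check on the HepG2 respirometry plates: luciferase-based ATP signal measured once, after 90 min compound exposure spanning 125 nM–100 uM final. Activity was referenced to DMSO as baseline.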

Structure (SMILES)	outcome	AC50
CC(C)(C)C(=O)C(Oc1ccc(Cl)cc1)n1cncn1 (stereo not given)	inactive	
N#Cc1c[nH]cc1-c1cccc2c1OC(F)(F)O2	inactive	
CCOP(=S)(OCC)Oc1nc(Cl)n(C(C)C)n1	inactive	
CCNP(=S)(OC)O/C(C)=C/C(=O)OC(C)C (stereo not given)	inactive	
COCC(C)N(C(=O)CCl)c1c(C)csc1C (stereo not given)	inactive	
CCN(CC)c1nc(C)cc(OP(=S)(OC)OC)n1	inactive	
Cn1c(-c2ccccc2)cc(-c2ccccc2)[n+]1C	inactive	
CCN(CC)C(=O)C(C)Oc1cccc2ccccc12 (stereo not given)		50 µM (active)

Experiment: CCTE_Shafer_MEA_acute_spike_number: CCTE's Neural Acute Assay for Total Number of Spikes, Shafer Lab (AID 2284008);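 on AC50: curve fitted for decrease in spike count so AC50 reflects inhibitors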
Settings: not given
Outline: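 Total spike count from 40 min recordings before and during compound exposure (0.03-40 uM), given as per-well percent change. Cortical cultures from rat, DIV 13 or 15, 37 C; adaptive detection threshold 8x rms noise.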

Structure (SMILES)	outcome	AC50
COCC(=O)N(c1c(C)cccc1C)C(C)C(=O)OC (stereo not given)	inactive	
N#Cc1c[nH]cc1-c1cccc2c1OC(F)(F)O2		4.28 µM (active)
C=C(C)CN(CC)c1c([N+](=O)[O-])cc(C(F)(F)F)cc1[N+](=O)[O-]		31.9 µM (active)
O=C(Nc1ccccc1-c1ccc(Cl)cc1)c1cccnc1Cl	inactive	
CC(C)C1(C)N=C(c2ncccc2C(=O)O)NC1=O (stereo not given)	inactive	
CNC(=O)Oc1cccc2ccccc12	inactive	
Clc1nc(Cl)nc(Nc2ccccc2Cl)n1	inactive	
CC1(C)C(C(=O)OC(C#N)c2cccc(Oc3ccccc3)c2)C1(C)C (stereo not given)	inactive	
CCCN(CC)CC1COC2(CCC(C(C)(C)C)CC2)O1 (stereo not given)	inactive	
CN/C(=N\[N+](=O)[O-])NCc1cnc(Cl)s1	inactive	
CCCC(=NOCC)C1=C(O)CC(CC(C)SCC)CC1=O (stereo not given)		11.1 µM (active)
CC(C)N1C(=O)c2ccccc2NS1(=O)=O	inactive	
CC(C)=CC1C(C(=O)OCc2coc(Cc3ccccc3)c2)C1(C)C (stereo not given)	inactive	
Cc1nc(N(C)C)nc(OC(=O)N(C)C)c1C	inactive	
Cn1c(-c2ccccc2)cc(-c2ccccc2)[n+]1C		1.05 µM (active)
N#CN=C1SCCN1Cc1ccc(Cl)nc1	inactive	
Cc1ccc(N=CN(C)C=Nc2ccc(C)cc2C)c(C)c1		0.126 µM (active)

Experiment: CCTE_Shafer_MEA_acute_firing_rate_mean: CCTE's Neural Acute Assay for Mean Firing Rate, Shafer Lab (AID 2284009);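 further: analyzed for loss of signal so actives lower firing rate relative to DMSO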
Settings: not given
Outline: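 Spontaneous spiking of primary rat cortical networks, DIV 13/15, 37 C. Compound 0.03-40 uM, n ≥3 wells; 40 min baseline vs 40 min treated. Endpoint fitted in loss-of-signal direction against DMSO.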

Structure (SMILES)	outcome	AC50
COCC(=O)N(c1c(C)cccc1C)C(C)C(=O)OC (stereo not given)	inactive	
N#Cc1c[nH]cc1-c1cccc2c1OC(F)(F)O2		4.27 µM (active)
C=C(C)CN(CC)c1c([N+](=O)[O-])cc(C(F)(F)F)cc1[N+](=O)[O-]		31.9 µM (active)
O=C(Nc1ccccc1-c1ccc(Cl)cc1)c1cccnc1Cl	inactive	
CC(C)C1(C)N=C(c2ncccc2C(=O)O)NC1=O (stereo not given)	inactive	
CNC(=O)Oc1cccc2ccccc12	inactive	
Clc1nc(Cl)nc(Nc2ccccc2Cl)n1	inactive	
CC1(C)C(C(=O)OC(C#N)c2cccc(Oc3ccccc3)c2)C1(C)C (stereo not given)	inactive	
CCCN(CC)CC1COC2(CCC(C(C)(C)C)CC2)O1 (stereo not given)	inactive	
CN/C(=N\[N+](=O)[O-])NCc1cnc(Cl)s1	inactive	
CCCC(=NOCC)C1=C(O)CC(CC(C)SCC)CC1=O (stereo not given)		11.1 µM (active)
CC(C)N1C(=O)c2ccccc2NS1(=O)=O	inactive	
CC(C)=CC1C(C(=O)OCc2coc(Cc3ccccc3)c2)C1(C)C (stereo not given)	inactive	
Cc1nc(N(C)C)nc(OC(=O)N(C)C)c1C	inactive	
Cn1c(-c2ccccc2)cc(-c2ccccc2)[n+]1C		1.05 µM (active)
N#CN=C1SCCN1Cc1ccc(Cl)nc1	inactive	
Cc1ccc(N=CN(C)C=Nc2ccc(C)cc2C)c(C)c1		0.125 µM (active)
